# Sampled rows, rich in hits. Any-hit rate of the full collection: about 2.5%.
# Apoferritin bind = candidate novel general anesthetic via apoferritin binding. P02791. apoferritin/1-aminoanthracene competitive binding, fluorescence. Potency, µM (highest dose often 77.5 µM), inactives show top-dose activity change, negative = displacement, most hits filed as inhibitors. 350,000 compounds, 0.074% hits. AID 485281; also: potency is read from the fitted curve at half-maximal effect; % is scaled to controls: 0 for no effect and ±100 for the full control effect; nearly all actives have a fitted effect of over 20% in size
# Target sequence (P02791 2-175 limits assumed): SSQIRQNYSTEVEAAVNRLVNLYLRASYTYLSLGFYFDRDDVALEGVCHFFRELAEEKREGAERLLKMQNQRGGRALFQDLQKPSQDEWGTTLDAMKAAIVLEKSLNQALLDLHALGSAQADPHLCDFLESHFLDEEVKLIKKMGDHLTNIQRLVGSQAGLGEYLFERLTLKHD
#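 Apoferritin-based anesthetic binding model; compound displacement of fluorescent 1-AMA measured as endpoint fluorescence after 10 minutes at room temperature, scaled to free-ligand and complex controls.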
# Mito fusion act = blocks mitochondrial division or promotes mitochondrial fusion | 320,000 compounds, 0.23% hits | S. cerevisiae fusion-defective mutant growth rescue, CellTiterGlo 48 h | AID 485298 | Potency, µM (doses to about 46.1 µM), inactives show top-dose growth rescue (activation), actives largely listed as activators; also: potency is read from the fitted curve at half-maximal effect; % of control where 0% means no effect; nearly all actives have a fitted effect of over 45% in size
#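 Compounds are tested for their ability to restore growth of mitochondrial fusion-defective yeast strains at non-permissive 37C in YPEG medium over 48 hours. Viability is quantified by luciferase luminescence.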
# CCT modulator = cytosolic chaperonin activity modulation | activity change, % (no concentration beside the values), hits read low | 360,000 compounds, 0.3% hits | purified chaperonin ATPase assay, HTRF ADP detection, 30 min | AID 651819; in the data active = activity change below about -30%; also: % is scaled to controls: 0 for no effect and ±100 for the full control effect
#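 TRiC at 40 or 20 nM final (batch-dependent) in 30 mM Tris pH 7.4, 100 mM KCl, 5 mM MgCl2, 1 mM DTT, with compound at single 76 uM and 10 uM ATP, 30 min at 37 deg C. ADP detected by HTRF Transcreener, 665/615 ratio.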
# pAkt inh = blocks phosphorylation of Akt | Neuro2A IGF-stimulated pAkt S473 HTRF, 20 min; active compounds read low | activity change, % for hits at 50 µM | 360,000 compounds, 0.32% hits | AID 651550; in the data active = activity change below about -80%; inconclusive = mostly about -51% to -80%; also: % is scaled to controls: 0 for no effect and ±100 for the full control effect
#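 Neuro2A cells (4,500/well, DMEM with 0.5% FBS) were treated with compound at a single 50 µM final concentration, stimulated with 6 nM IGF for 20 min at 37 °C, and lysed. Phospho-Akt Ser473 was read by HTRF as 665/615 ratio ×10^4.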
# aSyn rescue = alpha-synuclein toxicity inhibition in yeast; Yeast expressing alpha-synuclein, growth rescue, BacTiter-Glo, 24 h; Potency, µM (series often up to 46.1 µM), inactives show top-dose growth rescue (activation), usual class: activators; 370,000 compounds, 0.14% hits; AID 652106; also: potency is read from the fitted curve at half-maximal effect; % of control where 0% means no effect; nearly all actives have a fitted effect of over 65% in size
#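 Readout is rescue of growth in alpha-synuclein-expressing yeast, so inhibitors of toxicity appear as activators. Growth after 24 hr at 30 deg C in galactose medium is quantified by luminescence.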
# TDP43 rescue = rescues yeast growth from TDP-43 toxicity; 410,000 compounds, 1.8% hits; AID 652104; TDP-43 expressing yeast growth rescue, BacTiter-Glo, 24 h; Potency, µM (titrated, usually from 46.1 µM), for inactives: at the highest dose growth rescue (activation), most hits filed as activators; also: potency is read from the fitted curve at half-maximal effect; % of control where 0% means no effect; nearly all actives have a fitted effect of over 50% in size
#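 Luminescence from BacTiter-Glo reports growth of TDP-43-expressing yeast after 24 hr at 30 deg C with compound. Cells were raffinose-pregrown to mid-log, then seeded in galactose medium at OD600=0.02.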
# Numbers without * were called inactive; i = inactive; ? = inconclusive; . = not tested or not shown; [ ] = another dose, or the depositor's remark. Unless noted, calls follow the shape of the dose curve; as a rule, active = well fitted curve in the direction sought with a large enough effect; inconclusive = small, poorly fitted or top-dose-only effect, or another doubt; inactive = no such curve, though single readings can be large; an effect the other way counts as inactive or inconclusive.
SMILES,Apoferritin bind,Mito fusion act,CCT modulator,pAkt inh,aSyn rescue,TDP43 rescue
O=[S+]([O-])([O-])c1ccc2c(c1)cc([S+](=O)([O-])[O-])c1nn(-c3ccc(/C=C/c4ccc(-n5nc6c([S+](=O)([O-])[O-])cc7cc([S+](=O)([O-])[O-])ccc7c6n5)cc4[S+](=O)([O-])[O-])c([S+](=O)([O-])[O-])c3)nc12,.,.,.,.,2%,.
CCOC(=O)N1C(COCc2ccccc2)C=CCS1(=O)=O (centres undefined),-1%,.,.,.,.,.
O=C(c1cc(-c2ccc3c(c2)OCO3)on1)N1CCN(c2ccccc2)CC1,5%,13%,0,i,3%,28%
CC(C)Cn1c(N)c(C(=O)COC(=O)c2c(O)c(Cl)cc(Cl)c2Cl)c(=O)n(C)c1=O,.,22%,1,i,-15%,25µM*
Cc1nc2cc(Cl)c(Cl)cc2n1-c1ccccn1,.,0%,-1,i,-3%,13µM*
COc1ccccc1N(CC(O)COc1ccc(C)cc1)S(=O)(=O)c1ccccc1 (centres undefined),-5%,11%,-3,i,?,0%
O=C(O)c1ccc2c(c1Nc1ccccc1)C(=O)c1ccccc1C2=O,0%,25%,0,i,13µM*,-35%
COc1ccc(C(C)C)cc1S(=O)(=O)NCCc1c(C)[nH]c2ccc(C)cc12,35%,.,.,.,.,?
COc1ccc(/C=C/c2nc(C#N)c(N3CCCCCC3)o2)cc1OC,579%,.,.,.,.,18µM*
CC(C)CO/N=C1/C[C@@H](O)[C@@H](O)[C@@H]2[C@@H]3C(=O)N(c4cccc(Oc5ccccc5)c4)C(=O)[C@H]3CC[C@H]12,-13%[15.3 µM],.,.,.,.,.
CN(C)S(=O)(=O)Oc1ccsc1C(=O)Nc1cccc(Cl)c1Cl,?,13%,-1,i,9%,18µM*
COC(=O)c1ccc(-c2c(-c3ccccc3)ncc3cc(F)ccc23)cc1,.,-20%,1,i,-25%,?
COc1ccccc1N1CCN(C(=O)c2cc3n(n2)C(C(F)(F)F)CC(c2ccco2)N3)CC1 (centres undefined),?,-9%,-1,-107%*,7%,2%
COc1ccc(CNC(=S)Nc2ccccc2)cc1Cl,-1%,-31%,3,i,6%,17%
COc1cccc(C2C(C(=O)c3sc(C)nc3C)=C(O)C(=O)N2CCN2CCOCC2)c1OC (centres undefined),-14%,2%,-4,-122%*,1%,11%
COc1ccccc1-c1cc(C(=O)N2CCN(c3ccccc3)CC2)no1,-16%,1%,0,i,11%,18µM*
CCOC(=O)[C@]12CCC=C1N(CCC1=CCCCC1)C(=O)[C@H](CC(=O)NCC1CCCCC1)C2,.,.,-1,i,9%,16%
COc1cccc(-c2nc(CC(=O)O)cs2)c1OC,-5%,-3%,-1,i,-4%,13%
CCCNC(=O)c1ccc2nc(-c3ccccc3)c(-c3ccccc3)nc2c1,-4%,17%,-2,-120%*,4%,-1%
CSc1oc(-c2ccc(F)cc2)nc1S(=O)(=O)c1ccccc1,1%,-2%,-1,i,0%,-8%
CCOC(=O)CCCc1ccc(/C(C)=N/NC(N)=S)cc1,-9%,8%,2,i,-8%,20µM*
COc1ccc(NC(=O)/C=C/c2cc(Br)ccc2OC)cc1,-13%,1%,-2,i,-9%,-5%
CCn1c(-c2cccnc2Cl)nc2cc(Cl)c(Cl)cc21,-12%,10%,1,i,29%,?
Cc1ccc(-n2c(=O)c3c4c(sc3n(CC(=O)c3ccc(Cl)cc3)c2=O)CCC4)cc1C,3%,.,.,.,.,5%
COc1ccccc1NC(=O)Nc1cccc(C(=O)O)c1,-3%,1%,-50*,i,0%,-8%
SMILES,Apoferritin bind,Mito fusion act,CCT modulator,pAkt inh,aSyn rescue,TDP43 rescue
CC(=O)[C@]1(O)Cc2c(O)c3c(c(O)c2[C@@H](O[C@H]2C[C@H](N)[C@H](O)[C@H](C)O2)C1)C(=O)c1c(O)cccc1C3=O,-22%,.,.,.,.,.
COc1ccc(CCNC(=O)CCn2c(=O)c3cccn3c3ccc(F)cc32)cc1OC,?,.,.,.,.,-3%
CC(C)Oc1ccc(F)cc1-c1cc(C(=O)N2CCc3ccccc3C2)[nH]n1,.,.,-1,i,8%,28µM*
ONCc1ccccc1,-4%,.,.,.,.,.
CCCCc1nc(NCCNC(=O)c2ccco2)c(C#N)c2c1CSC(C)(C)C2,-16%,-16%,0,i,-2%,?
CC(C)CN(C(=O)COC(=O)c1ccc2c(c1)NC(=O)CS2)C1CCS(=O)(=O)C1 (centres undefined),-13%,0%,-2,i,-13%,12%
Fc1ccccc1-c1nc(NCC2CC2)nc2ccsc12,.,.,-1,i,8%,22µM*
O=C1c2cccc(OCC(=O)N3CCCc4ccccc43)c2CCN1Cc1cccnc1,-20%,1%,2,i,1%,-16%[9.22 µM]
O=C(CCn1c(=O)c2cccn2c2cccnc21)N1CCN(c2cccc(C(F)(F)F)c2)CC1,-15%,.,.,.,.,25µM*
Cc1ccc2c(c1)N(C(=O)CCC(=O)Nc1ccc(F)cc1F)CC(C)O2 (centres undefined),40%,.,.,.,.,14%
COc1ccc2c(c1)C(=O)CC2,.,.,.,.,-5%,.
CN(Cc1ccccc1)c1c([N+](=O)[O-])c(=O)n(C)c2ccccc12,-20%,20%,-1,i,?,16µM*
Cc1c(NC(=O)c2cc(-c3cccs3)on2)c(=O)n(-c2ccccc2)n1C,-12%,5%,0,-83%*,-6%,-25%
O/N=C/c1ccc(OCc2ccccc2)c(Cl)c1,?,22µM*,2,i,-5%,22µM*
COc1ccccc1-c1cc(NC=O)c2ncc(-c3cccc(C(C)=O)c3)n2c1,.,.,0,i,4%,18µM*

# Source: PubChem BioAssay
